Measured values published in the supplement of paper PMC4206467.

What follows are compounds tested on Perkinsus marinus PRA240 (assay: ATP content (proliferation) relative to DMSO control; higher = more parasite growth (less inhibition)). Conditions: 20 µM; 4 days.
Method: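 Perkinsus marinus PRA240 trophozoites (2-5x10^6 cells/ml, 100 µl, 96-well) were exposed once to MMV Malaria Box compounds at 20 µM (0.1% DMSO) in triplicate. ATP content (ATPlite bioluminescence) was read at day 4 post-exposure and normalised to DMSO + cells control wells (100% activity). Compounds were identified by joining plate and well to the Malaria Box list.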

Row | SMILES | ATP content [%]
1 | CCCCC(O)(c1ccc(Cl)cc1)C(CN1CCOCC1)c1ccc(Cl)cc1 (centres undefined) | 131
2 | CC(C)CCNCC(O)Cn1c2ccccc2c2ccccc21 (centres undefined) | 140
3 | CCCCNCC(O)(c1ccc(Cl)cc1)c1ccc(Cl)cc1 | 103
4 | C=CCc1c(C)nc2ccccc2c1O | 48
5 | Oc1ccccc1CN1CCC2(CCCN(Cc3ccccc3F)C2)C1 (centres undefined) | 70.1
6 | O=C(NCc1ccco1)C1CCN(S(=O)(=O)c2ccc(Br)cc2)CC1 | 147
7 | O=C(Nc1cccc(C2=NCCN2)c1)Nc1cccc(C2=NCCN2)c1 | 128
8 | COc1cccc(-c2nn(C)c3sc(C(=O)NCCN4CCN(c5ccccc5F)CC4)cc23)c1 | 89.7
9 | COc1ccc(CCNC(=O)c2cc(S(=O)(=O)N3CC(C)CC(C)C3)ccc2Sc2ccc(F)cc2)cc1OC (centres undefined) | 160
10 | Nc1nc(Nc2cccc(F)c2)nc2ccccc12 | 26
11 | CCOC(=O)c1cnc2c(C)cccc2c1Nc1ccc(C(C)=O)cc1 | 122
12 | CCn1nc(-c2ccc(C(=O)OC)cc2)nc2c(=O)n(C)c(=O)nc1-2 | 1.37
13 | CC(C)(C)CC(C)(C)NCC(O)COc1ccc(Cl)cc1Cl (centres undefined) | 123
14 | CCOc1ccc2nc(C)cc(Nc3ccc(N(C)C)cc3)c2c1 | 86.6
15 | CCCCc1c(CCC)c(=N)c2ccccc2n1C | 95.4
16 | O=C(Nc1ccc(-c2nc3ccccc3[nH]2)cc1)c1ccc(Cl)c(Cl)c1 | 97.8
17 | O=C(CSc1ccc2nnc(-c3cccc(F)c3)n2n1)Nc1ccc2c(c1)OCO2 | 102
18 | COc1ccc(CCN2CCC(CN(C)Cc3cnn(-c4ccccc4)c3)CC2)cc1 | 110
19 | O=C(Nc1ccc(C23CC4CC(CC(c5ccccc5)(C4)C2)C3)cc1)c1cccs1 | 68.7
